Data on 94 sequences can be found in the supplement of paper PMC3334620.

The full ranking holds about 33,000 sequences; the median of “E-score (-0.5 to 0.5)” is about -0.01, and the highest 2% start at about 0.26. Shown is part of a subset that was picked to be rich in the highest values.

Sequence of UniProt P13574 (P13574 whole entry, the tested form may be a part): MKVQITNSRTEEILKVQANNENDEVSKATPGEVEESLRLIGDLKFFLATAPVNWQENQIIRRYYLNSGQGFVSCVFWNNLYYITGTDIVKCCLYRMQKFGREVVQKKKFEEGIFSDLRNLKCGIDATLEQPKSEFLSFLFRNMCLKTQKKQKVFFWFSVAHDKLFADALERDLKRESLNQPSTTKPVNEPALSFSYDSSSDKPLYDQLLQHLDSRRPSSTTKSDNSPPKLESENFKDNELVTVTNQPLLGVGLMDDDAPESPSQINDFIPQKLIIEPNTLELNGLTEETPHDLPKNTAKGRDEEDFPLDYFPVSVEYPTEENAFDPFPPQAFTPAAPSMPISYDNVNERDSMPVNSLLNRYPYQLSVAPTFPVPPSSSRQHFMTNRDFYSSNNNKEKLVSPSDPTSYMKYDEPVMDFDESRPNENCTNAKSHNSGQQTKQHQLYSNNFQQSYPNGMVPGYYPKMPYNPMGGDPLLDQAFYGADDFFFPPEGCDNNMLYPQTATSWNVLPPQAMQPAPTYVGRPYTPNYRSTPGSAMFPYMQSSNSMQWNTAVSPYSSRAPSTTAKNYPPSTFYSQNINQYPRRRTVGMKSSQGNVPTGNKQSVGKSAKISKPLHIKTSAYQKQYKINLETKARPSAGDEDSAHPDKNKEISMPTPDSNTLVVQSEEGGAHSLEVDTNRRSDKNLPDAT

This experiment has as its target Ste12 (UniProt P13574). The experiment is described as follows: PBM E-score (8-mer binding enrichment) (E-score (-0.5 to 0.5)); higher = stronger / more preferred TF binding. The conditions noted are these: protein concentration: 200 nM; construct: GST-DNA-binding domain. The method, then:
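Universal 'all 10-mer' protein binding microarrays (Agilent AMADID 015681) probed with GST-tagged S. cerevisiae TFs (full-length or DBD) made by in vitro transcription/translation (PURExpress), about 100-200 nM. Bound TF was detected with fluorescent anti-GST. Each ungapped 8-mer (which stands for itself and its reverse complement) is scored by the PBM enrichment score (E-score), a modified Wilcoxon-Mann-Whitney statistic from -0.5 to +0.5, computed with the Universal PBM Analysis Suite. Scale: above 0.35 generally sequence-specific binding.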
As for TAATCGAA, the “PBM E-score” value was 0.185.

In the case of TGATGAAA, the “PBM E-score” value was 0.258.

In the case of CACAAGGG, the “PBM E-score” value was -0.194.

With AAACAATT, the “PBM E-score” value stood at 0.112.

Consider AATGAAAA, for which the “PBM E-score” value came to 0.292.

Regarding GAAAATTA, the “PBM E-score” value is 0.206.

As for AAACAAAA, the “PBM E-score” value is 0.225.

In the case of GGTTGAAC, the “PBM E-score” value is -0.0192.

Consider ATTGTAGC, for which the “PBM E-score” value is 0.0213.

In the case of CATAAAAA, the “PBM E-score” value turned out to be 0.175.

On to GTTGGTCA, for which the “PBM E-score” value was 0.121.

As for GACTATCA, the “PBM E-score” value was -0.0567.

As to ACAATTAA, the “PBM E-score” value is 0.292.

ACGCCCCA: the “PBM E-score” value turned out to be 0.239.

Turning to ACCGCACC, the “PBM E-score” value was 0.0603.

With AAATAATA, the “PBM E-score” value stood at 0.257.

Consider GTATGATA, for which the “PBM E-score” value is 0.0429.

Turning to TCATGACA, the “PBM E-score” value was found to be 0.178.

On to GATAAAGA, for which the “PBM E-score” value stood at 0.0926.

Regarding ATGAATGA, the “PBM E-score” value was 0.192.

As for CGTGTAAG, the “PBM E-score” value was -0.0021.

For the sequence TAATGAAA, the “PBM E-score” value was 0.155.

TTATGAAA: the “PBM E-score” value came to 0.431.

Turning to CATTTTTA, the “PBM E-score” value worked out at 0.0631.

With ACGGGTAC, the “PBM E-score” value was found to be -0.139.

With CGTCACAA, the “PBM E-score” value was 0.108.

Consider CAAACGTC, for which the “PBM E-score” value is 0.0704.

Turning to ATCAAGCA, the “PBM E-score” value is 0.0192.

For CAAGAAAA, the “PBM E-score” value is 0.24.

On to ATTTGATA, for which the “PBM E-score” value is 0.258.

Take GAATTAAC: the “PBM E-score” value is 0.00892.

In the case of ATTTATTG, the “PBM E-score” value worked out at 0.0911.

Consider ACCTAACG, for which the “PBM E-score” value was determined as -0.137.

With AACATAAC, the “PBM E-score” value stood at 0.0575.

As for AGGCGGGA, the “PBM E-score” value turned out to be 0.0721.

Take AAGTTGAA: the “PBM E-score” value stood at 0.134.

In the case of ACCAAAGA, the “PBM E-score” value is 0.158.

Consider GCCTTCCC, for which the “PBM E-score” value came to -0.0772.

On to GTTTGACA, for which the “PBM E-score” value is 0.0294.

For the sequence CTTGAAAA, the “PBM E-score” value is 0.157.

As for GAATTCTC, the “PBM E-score” value turned out to be 0.262.

For the sequence CCGCATCC, the “PBM E-score” value is -0.0589.

As to GGAAAAAA, the “PBM E-score” value was 0.309.

As to GTTTGATA, the “PBM E-score” value is 0.301.

On to AATTTTCG, for which the “PBM E-score” value is 0.128.

For the sequence GAAAAAAA, the “PBM E-score” value was 0.369.

ACCAATTA: the “PBM E-score” value turned out to be 0.199.

GAGATGAA: the “PBM E-score” value was 0.156.

With TTAAAGAA, the “PBM E-score” value was 0.251.

Turning to GAAAACGA, the “PBM E-score” value is -0.0839.

Consider GGACCCGA, for which the “PBM E-score” value stood at -0.0164.

Take CGCCCCAA: the “PBM E-score” value came to 0.296.

On to AGCCTCGC, for which the “PBM E-score” value was -0.155.

In the case of GAGCTTTA, the “PBM E-score” value amounted to -0.0834.

For AAAAGAAT, the “PBM E-score” value is 0.266.

Consider CTCCCCGC, for which the “PBM E-score” value is 0.386.

With TCCACAGA, the “PBM E-score” value was 0.124.

In the case of GATTGAAA, the “PBM E-score” value was 0.243.

GGTTTGAA: the “PBM E-score” value is 0.297.

Regarding ATTTGAGA, the “PBM E-score” value turned out to be 0.126.

For the sequence TAAATAAA, the “PBM E-score” value is 0.228.

As for CGCTCCTC, the “PBM E-score” value worked out at -0.106.

CAATCCCA: the “PBM E-score” value was -0.0795.

Turning to AAATCTGA, the “PBM E-score” value worked out at 0.266.

For the sequence CATGTTGC, the “PBM E-score” value is -0.0677.

As to AAGGATAA, the “PBM E-score” value stood at -0.00803.

On to ATAGCATA, for which the “PBM E-score” value is -0.011.

For the sequence AACGCCCT, the “PBM E-score” value was -0.0731.

With GCAACAAC, the “PBM E-score” value is -0.0707.

For the sequence CAATTCTC, the “PBM E-score” value is 0.00128.

As for ACAGTTTG, the “PBM E-score” value was 0.016.

In the case of CCCGCCGC, the “PBM E-score” value turned out to be 0.31.

Take AAATAATC: the “PBM E-score” value is 0.171.

For the sequence CCCGAACA, the “PBM E-score” value was 0.128.

Take GCCCCACC: the “PBM E-score” value amounted to 0.266.

As for AATGGCCT, the “PBM E-score” value is -0.00519.

On to CGGTAAAA, for which the “PBM E-score” value was found to be 0.198.

For AATGAATT, the “PBM E-score” value is 0.133.

Take AGGTGGGA: the “PBM E-score” value stood at -0.049.

As for AAACATGA, the “PBM E-score” value turned out to be 0.321.

As to ACCCTCCC, the “PBM E-score” value came to 0.378.

For the sequence CAAATTAA, the “PBM E-score” value is 0.203.

Consider TTAATTAA, for which the “PBM E-score” value was found to be 0.245.

Take GCCCTCGA: the “PBM E-score” value is -0.216.

For the sequence CCCGTTTC, the “PBM E-score” value was determined as 0.274.

As for CTATGATA, the “PBM E-score” value came to -0.0247.

In the case of TGCATACA, the “PBM E-score” value is -0.139.

In the case of ACAAGAAA, the “PBM E-score” value amounted to 0.28.

Turning to ATGTATCA, the “PBM E-score” value is 0.344.

For AAGTAGCA, the “PBM E-score” value stood at 0.0754.

Regarding ACCCTCCA, the “PBM E-score” value is -0.0426.

Turning to AGTGAGCG, the “PBM E-score” value amounted to -0.176.

On to CACAATAG, for which the “PBM E-score” value was 0.227.

On to AAAACAAT, for which the “PBM E-score” value came out at 0.225.
